The test system of experiment [1] is DLD1. Description: cell viability (CellTiter-Glo) relative to plate median (fraction of plate median); higher = more viable cells. The settings on record: 5 µM; treatment time 24 h; reporter: 7TFP. A digest of the protocol:
(§1)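 Colorectal cancer cell lines stably carrying lentiviral TCF/Wnt firefly luciferase reporters (7TFP or TCF4/Wnt) were plated in 384-well plates and, 24 h later, given library compounds at a final 5 µM for 24 h. Firefly luciferase or CellTiterGlo luminescence was read on parallel plates with a Tecan F500 reader. Each well's signal was normalised to the plate median in webcellHTS2 (additive, without log transformation). Values are the mean of two independent replicates.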
A general note: ATP-based viability assays read luminescence as a measure of living cells.

Experiment [2] concerns HCT116. The experiment is described as above. Conditions: 5 µM; treatment time 24 h; reporter: TCF4/Wnt. A digest of the protocol: as §1
Experiment [3] relates to SW480. Described as above. The settings on record: 5 µM; treatment time 24 h; reporter: 7TFP. An outline of the steps:
as §1

Experiment [4] concerns DLD1. Nature of the experiment: TCF/Wnt firefly luciferase reporter signal relative to plate median (fraction of plate median); higher = higher Wnt reporter signal. Conditions: 5 µM; treatment time 24 h; reporter: 7TFP. A digest of the protocol: as §1
(In general: Reporter assays use an easily measured gene product as a stand-in for the process of interest.)

For experiment [5], the system named is SW480. Described as above. The settings on record: 5 µM; treatment time 24 h; reporter: 7TFP. An outline of the steps:
as §1

Several values for one entry are separate records, joined by “and”; a condition that tells them apart may be missing. Identical values can stand only once. ± gives the standard deviation of the averaged measurements.

Consider `CC[C@@H]1C(=O)N(C)c2cnc(Nc3ccc(C(=O)N[C@H]4CC[C@H](N5CCN(CC6CC6)CC5)CC4)cc3OC)nc2N1C(C)C` [Volasertib], for which the results for the cell viability in experiment [1], in experiment [2] and in experiment [3] were 1 ± 0.036, 0.666 ± 0.095 and 1.21 ± 0.078, respectively. Besides, the entries for the “TCF/Wnt firefly luciferase reporter signal” value in experiment [4] and in experiment [5] were 0.91 ± 0.17 and 1.06 ± 0.042, respectively.
For `CN1CCN(C(c2ccccc2)c2ccccc2)CC1`, the cell viability is 1.04 ± 0.021 in experiment [1], 0.953 ± 0.018 in experiment [2] and 1.07 ± 0.028 in experiment [3]. Also, the figures for the “TCF/Wnt firefly luciferase reporter signal” value in experiment [4] and in experiment [5] were 0.977 ± 0.12 and 1.01 ± 0.12, respectively.
The like results for `Oc1ncnc2[nH]ncc12` were, in that order, 0.939 ± 0.063, 1.05 ± 0.12, 1.07 ± 0.057, 1.03 and 0.961 ± 0.11.
Taken in the same sequence, the figures for `CN(C)CCOC(c1ccccc1)c1ccccc1.Cn1c(=O)c2[nH]c(Cl)nc2n(C)c1=O` were 0.909 ± 0.025, 1.04 ± 0.1, 0.927 ± 0.022, 1.14 ± 0.13 and 1.12 ± 0.021.
The like results for `CCN(CC)CCNC(=O)c1cc(Br)c(N)cc1OC` were, in that order, 1.02 ± 0.081, 1.07 ± 0.028, 1.02 ± 0.047, 0.985 ± 0.05 and 1.16 ± 0.078.
`Cc1ccc2c(c1)CC[C@H]1CC(=O)CC[C@]21C`: the cell viability in experiment [1] turned out to be 1.03 ± 0.035; in experiment [2], 1.05 ± 0.097; in experiment [3] it was 0.9365 ± 0.0021. The results for the “TCF/Wnt firefly luciferase reporter signal” value in experiment [4] and in experiment [5] were 0.941 ± 0.13 and 0.957 ± 0.0028, respectively.
Taken in the same sequence, the figures for `COc1ccc(C(C)=O)c(OC)c1` were 0.971 ± 0.056, 0.963 ± 0.15, 0.9765 ± 0.00071, 0.864 ± 0.044 and 1.03 ± 0.16.
Taken in the same sequence, the figures for `COc1ccc2c(c1)OC/C(=C/c1ccc(O)c(O)c1)C2=O` were 0.99 ± 0.043, 1.01 ± 0.021, 0.986 ± 0.035, 0.944 ± 0.033 and 1.09 ± 0.078.
The like results for `O=C(CCCN1CCC(O)(c2ccc(Cl)cc2)CC1)c1ccc(F)cc1` were, in that order, 1 ± 0.021, 1.075 ± 0.0071, 0.995 ± 0.078, 1.08 ± 0.035 and 1.05 ± 0.064.
On to `Nc1nnc(-c2cccc(Cl)c2Cl)c(N)n1`, for which the cell viability in experiment [1] came out at 1.05 ± 0.05; in experiment [2] it was 1.04 ± 0.069; in experiment [3] it was 0.975 ± 0.05. For the same molecule, the “TCF/Wnt firefly luciferase reporter signal” value in experiment [4] came out at 0.923 ± 0.018; in experiment [5] it was 0.985 ± 0.036.
Taken in the same sequence, the figures for `O=C(O)CCCC[C@@H]1SC[C@@H]2NC(=O)N[C@@H]21` were 1.03 ± 0.063, 0.954 ± 0.04, 0.948 ± 0.0042, 0.982 ± 0.022 and 0.963 ± 0.0042.
On to `CCC[C@H](N[C@@H](C)C(=O)N1[C@H](C(=O)O)C[C@@H]2CCCC[C@@H]21)C(=O)OCC`, for which the cell viability came to 1.03 ± 0.05 in experiment [1], 1.08 ± 0.035 in experiment [2] and 0.961 ± 0.037 in experiment [3]. Besides, the entries for the “TCF/Wnt firefly luciferase reporter signal” value in experiment [4] and in experiment [5] were 0.982 ± 0.025 and 1.08 ± 0.078, respectively.
In the case of `NCCC(=O)c1ccccc1N`, the cell viability in experiment [1] was 1.03 ± 0.052; in experiment [2], 1.08 ± 0.057; in experiment [3], 0.987 ± 0.0085. The “TCF/Wnt firefly luciferase reporter signal” value in experiment [4] amounted to 0.981 ± 0.042; in experiment [5], 0.838 ± 0.016.
Regarding `OCC(O)C(O)C(O)CO` (stereo not given), the cell viability was 0.921 and 1.07 in experiment [1]; 0.918 and 1.01 in experiment [2]; 0.905 and 0.944 in experiment [3]. The “TCF/Wnt firefly luciferase reporter signal” value in experiment [4] is 1.02 and 1.01; in experiment [5] it was 1.06 and 1.04.
On to `Clc1ccccc1C(c1ccccc1)(c1ccccc1)n1ccnc1`, for which the cell viability in experiment [1] turned out to be 1.05 ± 0.089; in experiment [2], 1 ± 0.11; in experiment [3], 0.956 ± 0.0042. For the same molecule, the “TCF/Wnt firefly luciferase reporter signal” value in experiment [4] amounted to 0.938 ± 0.086; in experiment [5] it was 1.08 ± 0.014.
Taken in the same sequence, the figures for `CC(=O)OCC(=O)[C@@]1(O)CC[C@H]2[C@@H]3CCC4=CC(=O)CC[C@]4(C)[C@H]3[C@@H](O)C[C@@]21C` were 1.04 ± 0.077, 1.08 ± 0.057, 1.04 ± 0.05, 1.05 and 1.07 ± 0.064.
Taken in the same sequence, the figures for `CC[C@@H](C(=O)[C@@H](C)[C@@H](O)[C@H](C)CCc1ccc(C)c(O)c1C(=O)O)[C@H]1O[C@](CC)([C@H]2CC[C@](O)(CC)[C@H](C)O2)C[C@@H]1C` were 0.985 ± 0.013, 1.03 ± 0.098, 1.02 ± 0.014, 1.23 ± 0.099 and 1.03 ± 0.12.
Consider `O=c1c(-c2cc(O)c(O)c(O)c2)coc2cc(O)c(O)c(O)c12`, for which the figures for the cell viability in experiment [1], in experiment [2] and in experiment [3] were 1.005 ± 0.0071, 1.1 ± 0.078 and 1.04, respectively. The “TCF/Wnt firefly luciferase reporter signal” value in experiment [4] turned out to be 1.09 ± 0.035; in experiment [5], 0.93 ± 0.14.
The like results for `C[C@@H]1O[C@@H]1P(=O)(O)O` were, in that order, 1.04, 0.995 ± 0.15, 1.06 ± 0.028, 1.03 ± 0.028 and 0.997 ± 0.22.
The like results for `COC(=O)/C=C/C(C)=C\C=C\C(C)=C\C=C\C=C(C)\C=C\C=C(C)\C=C\C(=O)O` were, in that order, 1.05 ± 0.057, 1.05 ± 0.028, 0.968 ± 0.046, 0.981 ± 0.042 and 0.997 ± 0.047.
Turning to `Nc1[nH]cnc2ncnc1-2`, the results for the cell viability in experiment [1], in experiment [2] and in experiment [3] were 1.2, 1.1 ± 0.071 and 1.82 ± 0.028, respectively. Also, the “TCF/Wnt firefly luciferase reporter signal” value was 0.981 ± 0.012 in experiment [4] and 1.65 ± 0.26 in experiment [5].
The like results for `c1ccc2[nH]c(-c3cscn3)nc2c1` were, in that order, 1.02 ± 0.021, 1.17 ± 0.035, 1.02, 1.32 ± 0.16 and 1.18 ± 0.028.
For the molecule `CC(C)NC[C@@H](O)COc1cccc2ccccc12`, the cell viability in experiment [1] was 1.09 ± 0.057; in experiment [2] it was 1.06; in experiment [3], 1.11 ± 0.11. In addition, the “TCF/Wnt firefly luciferase reporter signal” value came to 1.01 ± 0.021 in experiment [4] and 1.01 ± 0.05 in experiment [5].
Taken in the same sequence, the figures for `C=C[C@@](C)(O)CCC1C(=C)CCC2[C@@](C)(CO)CCC[C@]12C` (stereo not given in full) were 1.005 ± 0.0071, 1.14 ± 0.16, 1.1 ± 0.021, 0.967 ± 0.017 and 1.01 ± 0.067.
The like results for `OC[C@@H](O)[C@@H](O[C@@H]1O[C@H](CO)[C@@H](O)[C@H](O)[C@H]1O)[C@H](O)[C@@H](O)CO` were, in that order, 0.959 ± 0.058, 1.01 ± 0.058, 1.01 ± 0.03, 1.08 ± 0.12 and 1.11 ± 0.014.
Taken in the same sequence, the figures for `C=CCSCC(N)C(=O)O` (stereo not given) were 1.015 ± 0.0071, 0.976 ± 0.15, 1.01 ± 0.05, 0.923 ± 0.027 and 0.923 ± 0.02.
For the molecule `CCCNCC(O)COc1ccccc1C(=O)CCc1ccccc1` (stereo not given), the figures for the cell viability in experiment [1], in experiment [2] and in experiment [3] were 0.96 ± 0.085, 1.07 ± 0.22 and 0.927 ± 0.033, respectively. Also, the “TCF/Wnt firefly luciferase reporter signal” value in experiment [4] came to 1.06 ± 0.091; in experiment [5], 0.883 ± 0.12.
For the molecule `COc1cccc2c(C)cc(=O)[nH]c12`, the figures for the cell viability in experiment [1], in experiment [2] and in experiment [3] were 1.05 ± 0.15, 1.07 ± 0.11 and 1.02 ± 0.09, respectively. Moreover, the “TCF/Wnt firefly luciferase reporter signal” value worked out at 1.05 ± 0.064 in experiment [4] and 1.11 ± 0.085 in experiment [5].
Taken in the same sequence, the figures for `CN1C(C)(C)CCCC1(C)C` were 0.993 ± 0.0099, 0.939 ± 0.13, 1.02 ± 0.059, 0.982 ± 0.011 and 1 ± 0.025.
Taken in the same sequence, the figures for `C[C@@H]1[C@H](O)[C@@H](C)/C=C/C=C/C=C/C=C/C=C/C=C/C=C/[C@H](O[C@@H]2O[C@H](C)[C@@H](O)[C@H](N)[C@@H]2O)C[C@@H]2O[C@](O)(C[C@@H](O)C[C@@H](O)[C@H](O)CC[C@@H](O)C[C@@H](O)CC(=O)O[C@H]1C)C[C@H](O)[C@H]2C(=O)O` were 1.04 ± 0.076, 1 ± 0.096, 1.02 ± 0.089, 1.06 ± 0.14 and 1.01 ± 0.018.

These data come from the supplement of paper PMC6522484.
